Results taken from PubChem BioAssay.
The source made the active and inactive calls. Unless noted, how the calls were made is not given here.

Legend:
[1] = test system: XIP peptide (Xip251-270) binding; assay: XIP fragment 251-270 binding compounds – biochemical, small-molecule microarray, fluorescence 635/667 nm, 0.1 µg/mL protein, primary screen (AID 1182); settings: fluorescent protein binding, 635 nm, higher = more signal, called active from +8 up or from −8 down
XIP peptide (Xip251-270) = assay: compounds binding XIP fragment 251-270 – biochemical, small-molecule microarray, fluorescence 635/667 nm, 0.5 µg/mL protein, primary screen (AID 1183); settings: fluorescence 635 nm, higher = more signal
[2] = blood-stage malaria parasite viability loss – strain 3D7, DAPI fluorescence, 100 nL, primary screen (AID 1184);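 further: parasites grown inside human red blood cells in medium with human serum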; settings: P. falciparum 3D7 growth, 3 d, higher = more signal
[3] = target: Homeobox protein Hox-A13 (Mus musculus) (UniProt Q62424); assay: disruptors of Hoxa13 oligonucleotide interaction – biochemical, fluorescence polarization, labeled oligonucleotide, primary screen (AID 1185); settings: Hoxa13:DNA binding, 15 min, higher = more signal, called active from +8 up or from −8 down
[4] = blockers of DNA damage checkpoint Chk1 activation – imaging, HeLa, hydroxyurea, phospho-Chk1 antibody, percent positive cells, primary screen (AID 1186); settings: hydroxyurea-induced phospho-Chk1 immunofluorescence imaging, higher = more signal
[5] = blockers of DNA damage checkpoint Chk1 activation – imaging, HeLa, hydroxyurea, phospho-Chk1 nuclear intensity, primary screen (AID 1187); settings: hydroxyurea-induced phospho-Chk1 immunofluorescence imaging, higher = more signal

Sequence of Homeobox protein Hox-A13 (Mus musculus) (Q62424 whole entry, looked up): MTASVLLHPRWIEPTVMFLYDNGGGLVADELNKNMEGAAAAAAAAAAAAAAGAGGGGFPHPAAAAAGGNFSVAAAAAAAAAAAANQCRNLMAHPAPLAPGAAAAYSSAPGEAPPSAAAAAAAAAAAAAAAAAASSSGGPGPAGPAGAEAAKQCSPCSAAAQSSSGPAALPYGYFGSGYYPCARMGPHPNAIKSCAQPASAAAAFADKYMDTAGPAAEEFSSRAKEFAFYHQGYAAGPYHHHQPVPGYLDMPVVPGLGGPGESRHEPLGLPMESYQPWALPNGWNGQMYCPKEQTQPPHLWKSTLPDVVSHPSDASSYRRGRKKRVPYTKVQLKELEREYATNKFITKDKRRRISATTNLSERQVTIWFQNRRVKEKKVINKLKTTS

Row | SMILES | composite z-score [1] | composite z-score (XIP peptide (Xip251-270)) | z-score [2] | z-score [3] | z-score [4] | z-score [5]
1 | O=C(CS)NCCCCCNC(=O)[C@H]1C[C@H]2C(=O)N[C@@H](Cc3ccccc3)C(=O)N2[C@H]1c1ccc(O)cc1 | 0.818 (inactive) | -0.072 | -0.0713 | -2.65 (inactive) | -0.319 (inactive) | 0.637 (inactive)
2 | COC(=O)C1=CC(c2ccc(CO)cc2)=CC(c2cccs2)N(Cc2cccc(OC(F)(F)F)c2)C=C1C(=O)OC (stereo not given) | 2.19 (inactive) | 0.79 | -1.91 | -8.1 (active) | 0.311 (inactive) | 0.206 (inactive)
3 | C=CCC(OC(C)=O)[C@@H]1[C@@H](N(Cc2ccc(-c3ccccc3)cc2)C(=O)c2ccc(-c3ccccc3)cc2)c2cc(OCCCO)ccc2N1C(=O)Cc1ccc(OC)cc1 (stereo not given in full) | 0.195 (inactive) | -0.126 | -0.314 | -1.31 (inactive) | -0.282 (inactive) | -0.47 (inactive)
4 | COC(=O)c1ccc(C#CC(NP(=O)(c2ccccc2)c2ccccc2)c2ccccc2)cc1 (stereo not given) | 0.238 (inactive) | -0.0253 | -0.253 | -3.02 (inactive) | -1.14 (inactive) | -1.03 (inactive)
5 | CCOC(=O)C[C@H]1[C@H](OC(=O)c2cc3ccccc3oc2=O)[C@@H](NC(=O)C2CCCCC2)c2cc(OCCCO)ccc2N1C(=O)c1ccc2ccccc2n1 | -0.0413 (inactive) | 0.522 | -0.292 | -4.56 (inactive) | 0.453 (inactive) | 0.333 (inactive)
6 | CCCC=C(CCC)[C@@H](NS(=O)(=O)c1ccc(-c2ccccc2)cc1)c1ccc(C(=O)OC)cc1 | 0.046 (inactive) | -0.203 | -1.37 | -1.02 (inactive) | -0.361 (inactive) | -0.761 (inactive)
7 | CCCNC(=O)[C@@H]1c2ccccc2C(=O)N(C2CCCCC2)[C@H]1c1ccc(CO)cc1 | 0.521 (inactive) | 0.749 | -0.939 | -3.69 (inactive) | 0.108 (inactive) | -0.138 (inactive)
8 | C=C(C(=O)CC[C@H](OC(=O)c1ccccc1-c1ccccc1C(=O)O)c1ccc(CO)o1)C(C)C | 0.161 (inactive) | 0.697 | -0.241 | -6.22 (inactive) | 0.38 (inactive) | 0.239 (inactive)
9 | COCCCNC(=O)[C@@]1(Sc2ccc(C)cc2)CC(=O)N(Cc2cc(C(F)(F)F)cc(C(F)(F)F)c2)[C@@H]1c1ccc(CO)cc1I | -0.291 (inactive) | -0.413 | -0.709 | -1.21 (inactive) | 0.007 (inactive) | 0.283 (inactive)
10 | COc1ccc(C(=O)Nc2ccc(CN3C(=O)[C@]4(O[C@H](CCn5cc(CCO)nn5)[C@@H]([Si](C)(C)c5ccc(OC)cc5)[C@@H]4C)c4ccccc43)cc2)cc1 | -0.154 (inactive) | 0.621 | -2.78 | -3.55 (inactive) | 0.188 (inactive) | 0.686 (inactive)
11 | O=C(N1CCCCC1)[C@@]1(CCS(=O)(=O)c2ccccc2)N=C(c2ccc(OCCCO)cc2)O[C@H]1c1ccccc1 | -0.43 (inactive) | 0.23 | -2.24 | -3.65 (inactive) | -0.61 (inactive) | -0.262 (inactive)
12 | C=CCN1C(=O)[C@]2(O[C@H](CCn3cc(CCO)nn3)[C@@H]([Si](C)(C)c3ccc(OC)cc3)[C@@H]2C)c2cc(NC(=O)c3ccc(OC)cc3)ccc21 | 1.02 (inactive) | 0.18 | -2.84 | -4.21 (inactive) | -0.798 (inactive) | -0.823 (inactive)
13 | O=C(CS)NCCCCCCNC(=O)[C@@H]1C[C@@H]2C(=O)N[C@@H](Cc3ccccc3)C(=O)N2[C@@H]1c1ccc(O)cc1 | 0.794 (inactive) | 0.811 | -1.02 | -2.14 (inactive) | -0.0496 (inactive) | 0.23 (inactive)
14 | COCCOC(=O)N1C(=O)[C@@]2(c3cc(C#CC4=CCCCC4)ccc31)[C@H](c1ccc(O)cc1)N1[C@H](c3ccccc3)[C@H](c3ccccc3)OC(=O)[C@H]1[C@@H]2C(=O)N1CCCCCCC1 | 0.505 (inactive) | 0.678 | -1.66 | 2.08 (inactive) | -0.104 (inactive) | 0.0587 (inactive)
15 | CN1C(=O)C2C=CC(C(O)C3CC=CCC3)N(Nc3ccccc3)C2C1=O (stereo not given) | 0.769 (inactive) | 0.795 | 0.235 | -3.96 (inactive) | 0.202 (inactive) | 0.25 (inactive)
16 | Cc1ccc(S[C@]2(C(=O)O)CC(=O)N(Cc3cc(C(F)(F)F)cc(C(F)(F)F)c3)[C@@H]2c2ccc(CO)cc2I)cc1 | -0.313 (inactive) | 0.761 | -0.48 | -2.32 (inactive) | 0.407 (inactive) | 1.08 (inactive)
17 | C=CCC(OC(C)=O)[C@@H]1[C@@H](N(Cc2cc3ccccc3o2)C(=O)Cc2ccc(F)cc2)c2cc(OCCCO)ccc2N1C(=O)c1ccc(-c2ccccc2)cc1 (stereo not given in full) | -0.618 (inactive) | -0.666 | -0.0101 | -1.04 (inactive) | 0.0934 (inactive) | 0.192 (inactive)
18 | Cc1ccc(S[C@]2(C(=O)NCCN3CCOCC3)CC(=O)N(C3Cc4ccccc4C3)[C@@H]2c2ccc(CO)cc2I)cc1 | 0.669 (inactive) | 0.771 | -0.861 | -2.43 (inactive) | 0.18 (inactive) | 0.764 (inactive)
19 | COc1ccc([Si](C)(C)[C@H]2[C@H](CCO)O[C@@]3(C(=O)N(Cc4ccccc4)c4ccc(N5C(=O)c6cccc7cccc5c67)cc43)[C@@H]2C)cc1 | 1.25 (inactive) | 0.353 | -2.48 | 0.2 (inactive) | -1.01 (inactive) | -0.207 (inactive)
20 | CCCC[C@H]1OB(O)C[C@H]2C1=C(COC)C[C@H]1C(=O)N(Cc3ccccc3)C(=O)[C@H]12 | 0.2 (inactive) | 0.0845 | -0.386 | -6.5 (inactive) | -0.669 (inactive) | -0.331 (inactive)
21 | C=CC[C@]1(C(=O)NCC(O)CO)N=C(c2ccc(OCCCO)cc2)O[C@H]1c1ccccc1 (stereo not given in full) | 0.654 (inactive) | 0.124 | -0.851 | -5.04 (inactive) | -0.147 (inactive) | -0.0911 (inactive)
22 | CC(C)N1CC=CC23O[C@@H]4/C=C\CCCOC(=O)C4[C@H]2C(=O)N(CCO)[C@@H]3C1=O (stereo not given in full) | 1.85 (inactive) | 0.122 | -0.348 | -5.41 (inactive) | -1.32 (inactive) | -0.544 (inactive)
23 | CN(C)CCCC[C@@H]1NC(=O)[C@@H]2C[C@H](C(=O)O)[C@H](c3ccc(O)cc3)N2C1=O | 0.646 (inactive) | 0.386 | -1.35 | 2.19 (inactive) | 0.317 (inactive) | 0.448 (inactive)
24 | COC(=O)C1=CC(c2ccc(CO)cc2)=CC(C2CC2)N(Cc2sc3ccccc3c2Cl)C=C1C(=O)OC (stereo not given) | 2.17 (inactive) | 0.889 | -2.13 | -2.26 (inactive) | -0.288 (inactive) | -0.225 (inactive)
25 | CCCC[C@@H]1C[C@H]1[C@@H](NC(=O)c1cccs1)c1ccc(Cl)cc1 | 0.0874 (inactive) | -0.0771 | -0.911 | -0.736 (inactive) | -0.207 (inactive) | 0.205 (inactive)
26 | C=CC[C@@]12N=C(c3ccc(OCCCO)cc3)O[C@@H]1c1ccccc1CN(Cc1ccccc1)C2=O | 1.54 (inactive) | 0.78 | -2.61 | -1.94 (inactive) | -0.367 (inactive) | 0.0207 (inactive)
27 | CCCC/C=C/[C@H]([C@@H](O)Cc1ccccc1)N(CC#Cc1ccccc1)Cc1ccccc1Br | 0.227 (inactive) | -1.26 | -0.972 | 0.453 (inactive) | -0.138 (inactive) | -0.0836 (inactive)
28 | C[C@]1(C(=O)NCc2ccccc2)c2ccccc2C(=O)N(Cc2cc(C(F)(F)F)cc(C(F)(F)F)c2)[C@H]1c1ccc(CO)cc1 | 1.03 (inactive) | -0.105 | -1.61 | -1.78 (inactive) | -1.45 (inactive) | -2.06 (inactive)
29 | C[C@H]1NC(=O)[C@@H](C)NC(=O)[C@@]23C(=O)N[C@@H](Cc4ccccc4)C2[C@H](C)[C@@]2(C)O[C@H]2C3/C=C/C/C=C\CNC1=O (stereo not given in full) | 0.378 (inactive) | -0.166 | -0.428 | -3.98 (inactive) | -0.318 (inactive) | 0.412 (inactive)
30 | CC(C)C[C@@H]1NC(=O)[C@H](CC(C)C)NC(=O)[C@@]23C(=O)N[C@@H](Cc4ccccc4)C2[C@H](C)[C@@]2(C)O[C@H]2C3/C=C/CC/C=C/CNC1=O (stereo not given in full) | -0.404 (inactive) | 0.674 | -1.52 | -6.55 (inactive) | -0.218 (inactive) | -0.0919 (inactive)
